# PubChem BioAssay (NCATS)
# Results filed as inconclusive are left out. A call without a number means that no potency is given here. The source made the active and inactive calls. The call rests on the fitted dose curve; in most records, active means well fitted inhibition curve with a large enough effect; inconclusive means small, poorly fitted or top-dose-only effect; inactive means flat fitted curve, though single readings scatter.
# Legend:
# Assay in all cases: qHTS profiling for inhibitors of Plasmodium falciparum proliferation (AID 504749); further: nearly all actives have a fitted effect of over 60% in size
# Conditions in all cases: P. falciparum in erythrocytes, SYBR Green DNA, 72 h; series mostly up to 28.7 µM
# PAD = system: PAD
# Procedure, shortened: (§1)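 In a 72 h erythrocytic culture (37 C, humidified, 5% CO2) at 2.5% hematocrit and 0.3% starting parasitemia, compounds were tested; SYBR Green I in detergent lysis buffer stained parasite DNA overnight.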
# PC26 = system: PC26
# Procedure, shortened: as §1
# PC49 = system: PC49
# Procedure, shortened: as §1
# SC27B = system: SC27B
# Procedure, shortened: as §1
# TAB113 = system: TAB113
# Procedure, shortened: as §1
# TAB165 = system: TAB165
# Procedure, shortened: as §1
# W2 = system: W2
# Procedure, shortened: as §1
# PC15 = system: PC15
# Procedure, shortened: as §1
# TAB109 = system: TAB109
# Procedure, shortened: as §1
# Potency means the concentration at half of the fitted maximal effect.
SMILES,Potency (PAD),Potency (PC26),Potency (PC49),Potency (SC27B),Potency (TAB113),Potency (TAB165),Potency (W2),Potency (PC15),Potency (TAB109)
CCCCCCCC/C=C\CCCCCCCC(=O)O,inactive,inactive,inactive,inactive,inactive,inactive,inactive,,
CCCCCCC(O)C/C=C/CCCCCCCC(=O)O (centres undefined),inactive,inactive,inactive,inactive,inactive,inactive,inactive,inactive,
O=C(O)CCC(=O)C(=O)O,inactive,inactive,inactive,inactive,inactive,,inactive,inactive,inactive
CC(=O)Oc1cc(C)c(OC(C)=O)c2ccccc12,,7.57 µM (active),,,,12.6 µM (active),5.36 µM (active),4.47 µM (active),
C=C1C(=CC=C2CCC[C@@]3(C)[C@@H]2CC[C@H]3[C@H](C)CCCC(C)C)C[C@@H](O)C[C@@H]1O,,inactive,,,,,9.53 µM (active),,
COC(C(=O)C(O)C(C)O)C1Cc2cc3cc(OC4CC(OC5CC(O)C(O)C(C)O5)C(O)C(C)O4)c(C)c(O)c3c(O)c2C(=O)C1OC1CC(OC2CC(OC3CC(C)(O)C(O)C(C)O3)C(O)C(C)O2)C(O)C(C)O1 (centres undefined),0.224 µM (active),2.69 µM (active),inactive,0.178 µM (active),0.141 µM (active),0.141 µM (active),0.426 µM (active),0.501 µM (active),0.158 µM (active)
Clc1cc(Cl)c(OCC#CI)cc1Cl,11.2 µM (active),,,,5.01 µM (active),11.2 µM (active),10.7 µM (active),,11.2 µM (active)
COC(=O)[C@H]1[C@H]2CC3c4[nH]c5ccccc5c4CCN3C[C@@H]2CC[C@@H]1O (some centres undefined),inactive,,inactive,inactive,inactive,inactive,,inactive,inactive
O=CCCCC=O,inactive,,inactive,inactive,inactive,,13.5 µM (active),inactive,inactive
CCCCCCCCCCCC[n+]1ccc2ccccc2c1,2 µM (active),0.953 µM (active),,1.41 µM (active),1 µM (active),0.891 µM (active),0.301 µM (active),2.24 µM (active),0.631 µM (active)
COC(=O)C1=C(C#N)NC(C)=C(C(=O)OC(C)C)C1c1cccc([N+](=O)[O-])c1 (centres undefined),10 µM (active),13.5 µM (active),12.6 µM (active),8.91 µM (active),,10 µM (active),,10 µM (active),8.91 µM (active)
O=C(O)c1cc(=O)c2c3nc4ccccc4oc-3cc(=O)c2[nH]1,,,inactive,,inactive,,,,
CCCCC(CC)COC(=O)CC(C(=O)OCC(CC)CCCC)S(=O)(=O)O (centres undefined),,inactive,,,,,,,
CC[C@@]1(O)C(=O)OCc2c1cc1n(c2=O)Cc2cc3c([N+](=O)[O-])cccc3nc2-1,,,,5.62 µM (active),5.62 µM (active),3.98 µM (active),4.78 µM (active),,3.98 µM (active)
O=S(=O)(O)c1cc(O)c2c(N=Nc3ccc(Nc4ccccc4)c4c(S(=O)(=O)O)cccc34)cc(S(=O)(=O)O)cc2c1,inactive,,,inactive,,,,,
CN(C)CCCN1c2ccccc2C(C)(C)c2ccccc21,inactive,,inactive,,,,4.26 µM (active),,
O=C(Nc1ccc(Br)cc1)c1cc(Br)c(Br)s1,,,inactive,,,,,inactive,
CCOc1ccc(N=Nc2ccc(N)cc2N)cc1,,inactive,inactive,,,,inactive,inactive,inactive
O=C(Nc1cccc(C(F)(F)F)c1)c1cc(Br)cc(Br)c1O,,,,8.91 µM (active),12.6 µM (active),14.1 µM (active),6.75 µM (active),,
CCOC(=O)C1=CC2(CC)CCCN3CCc4c(n1c1ccccc41)C32 (centres undefined),11.2 µM (active),,,10 µM (active),11.2 µM (active),7.94 µM (active),,11.2 µM (active),7.94 µM (active)
CN=C(NC#N)Nc1ccc(C2=NNC(=O)C[C@@H]2C)cc1,inactive,,inactive,inactive,inactive,inactive,,inactive,inactive
CCCCCCCCCCCCCCCC(=O)OCC(COC(=O)CCCCCCCCCCCCCCC)OC(=O)CCCCCCCCCCCCCCC,inactive,inactive,inactive,inactive,inactive,inactive,inactive,inactive,
COc1cc(-c2ccc(-[n+]3nc(-c4ccccc4)nn3-c3ccc([N+](=O)[O-])cc3)c(OC)c2)ccc1-[n+]1nc(-c2ccccc2)nn1-c1ccc([N+](=O)[O-])cc1,,15.1 µM (active),,,,,12 µM (active),,
CCCCCCOc1ccc(C(=N)N(CCCC)CCCC)c2ccccc12,,,,,10 µM (active),12.6 µM (active),3.38 µM (active),10 µM (active),7.94 µM (active)
